CaV13 ICDI inh = Primary screen for inhibitors of IQ motif and Ca2+-dependent inactivation inhibitor domain binding in CACNA1D, Förster resonance energy transfer in living cells, …. inhibition, % at 12.3 µM. HEK cells, CFP/YFP FRET ICDI-IQ, plate reader, 10 min; percent FRET-ratio fall versus neutral wells. actives 0.098% (n = 340,000);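 active = mean replicate inhibition of at least 30% and at least 1% of replicates passing that level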
Granule exo inh = LAMP-1 surface exposure blockers, TALL-104 cells – cell-based, flow cytometry, MLPCN library, primary screen; TALL-104 LAMP-1 surface exposure; cells stimulated with thapsigargin and PMA; inhibition, % at 10 µM; actives 0.66% (n = 360,000); AID 651702, 2012;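 active = inhibition above about 55%, limit read from the data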
ABCB6 inh MLPCN = ABCB6 transporter inhibitors, primary screen, K562-ABCB6 cells, flow cytometry, MLPCN library. ATP-binding cassette sub-family B member 6 (Homo sapiens), Q9NP58. fluorescence ratio to DMSO, % at 10 µM. K562-ABCB6 porphyrin accumulation, 1 h; stronger effect = lower value. actives 0.19% (n = 360,000). AID 602162, 2011;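 active = fluorescence ratio to DMSO below 75%, the collection mean minus 3 SD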;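 also: signal is porphyrin accumulated inside mitochondria; lower ratio means ABCB6 inhibition with less porphyrin fluorescence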
Target sequence (Q9NP58 whole entry, looked up): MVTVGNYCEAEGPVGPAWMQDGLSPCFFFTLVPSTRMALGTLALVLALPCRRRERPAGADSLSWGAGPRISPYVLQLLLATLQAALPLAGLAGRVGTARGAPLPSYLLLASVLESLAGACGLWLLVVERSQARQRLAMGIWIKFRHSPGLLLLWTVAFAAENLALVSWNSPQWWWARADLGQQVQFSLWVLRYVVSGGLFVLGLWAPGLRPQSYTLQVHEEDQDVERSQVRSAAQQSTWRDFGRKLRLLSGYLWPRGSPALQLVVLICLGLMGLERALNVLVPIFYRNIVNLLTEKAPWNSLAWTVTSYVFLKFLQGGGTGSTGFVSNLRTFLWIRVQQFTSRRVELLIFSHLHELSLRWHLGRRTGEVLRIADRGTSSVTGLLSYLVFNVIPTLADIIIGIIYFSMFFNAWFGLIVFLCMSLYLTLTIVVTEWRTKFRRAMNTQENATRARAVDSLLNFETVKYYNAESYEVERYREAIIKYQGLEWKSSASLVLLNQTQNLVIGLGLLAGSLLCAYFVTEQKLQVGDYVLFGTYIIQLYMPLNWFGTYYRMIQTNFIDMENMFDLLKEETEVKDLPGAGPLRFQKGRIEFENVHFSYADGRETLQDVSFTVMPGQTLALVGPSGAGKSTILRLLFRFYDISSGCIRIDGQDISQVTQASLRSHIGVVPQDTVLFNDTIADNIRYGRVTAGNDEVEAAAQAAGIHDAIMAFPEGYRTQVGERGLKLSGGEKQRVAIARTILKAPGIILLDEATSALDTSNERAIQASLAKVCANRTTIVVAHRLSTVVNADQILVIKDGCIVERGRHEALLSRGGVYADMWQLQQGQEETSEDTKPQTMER
VLA-4 inh = inhibition in human VLA-4 binding assay, primary screen, VLA-4 allosteric modulator project, MLPCN library, flow cytometry, VLA-4 expressing cells. Integrin alpha-4 (Homo sapiens), P13612. ligand binding flow cytometry. inhibition, % (about 7 µM as worked out from the volumes in the protocol). actives 0.2% (n = 330,000); in the data active = inhibition above about 50%
ABCB6 inh CP1 = ABCB6 transporter inhibitors, confirmation, K562-ABCB6 cells, flow cytometry, cherry pick 1; shares compounds with ABCB6 inh MLPCN; 700 tested, under 10 active; K562-ABCB6 porphyrin accumulation, 1 h; stronger effect = lower value; ratio response (% of DMSO), % at 10 µM;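 active = repeat-averaged ratio response below 75% of DMSO, the collection mean minus 3 SD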;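 also: median porphyrin fluorescence at 575 nm with 488 nm excitation from mitochondria; lower ratio means less porphyrin signal so ABCB6 inhibition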
K562 vector FC = empty-vector K562 compound effect – cell-based, flow cytometry, cherry pick set 2, counter-screen for ABCB6 inhibitor project, dose response | shares compounds with ABCB6 inh MLPCN | AID 624484, 2012 | K562 empty-vector cells, flow cytometry fluorescence, 1 h | 25 tested, under 10 active | percent response (fluorescence), % at 100 µM;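 active = compounds whose half-maximal effective concentration is below 100 µM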
Large screens that a line does not name were inactive (follow-up assays come after a bar, where shown). Rows were chosen to be rich in hits. Some 1.1% of all compounds tested hit in one or more screens of this group.

CCCc1nnc(NC(=O)c2nc(S(=O)(=O)Cc3ccc(C)cc3)ncc2Cl)s1	none | K562 vector FC inactive
CCc1ccc(NC(=O)c2nc(S(=O)(=O)Cc3ccccc3)ncc2Cl)cc1	ABCB6 inh MLPCN 66.0 | K562 vector FC inactive
CCCNC(=O)NC(=O)CSc1nnc(-c2c[nH]c3ccccc23)o1	none
CC1CCCCN1C(=O)CCC(=O)Nc1nnc(C2CCCCC2)s1 (stereo not given)	Granule exo inh inconclusive, ABCB6 inh MLPCN 20 | ABCB6 inh CP1 inactive
CCOC(=O)c1cc2c(N)c(C(=O)c3cc(C#N)c(SC)nc3C)sc2nc1C	ABCB6 inh MLPCN 72 | ABCB6 inh CP1 inactive
Cc1[nH]nc2c1C(c1ccc(Br)cc1)N(c1ccccc1)C2=O (stereo not given)	none (no result: Granule exo inh, ABCB6 inh MLPCN, VLA-4 inh)
COc1cccc(NC(=O)N(Cc2ccco2)C(C)c2cccs2)c1 (stereo not given)	ABCB6 inh MLPCN 73.0 (no result: CaV13 ICDI inh) | ABCB6 inh CP1 inactive
Cc1ccc(CN(C(=O)c2csnn2)C(C(=O)NC2CCCC2)c2ccco2)cc1 (stereo not given)	ABCB6 inh MLPCN 73 | ABCB6 inh CP1 inactive
CC(=O)Nc1ccc(SCc2c(C)noc2C)cc1	none
COC(=O)[C@]12C[C@H](CC(=O)NCc3ccc(C)o3)C(=O)N(Cc3ccccc3)C1=C[C@H](C1CCCC1)O[C@@H]2C	none (no result: Granule exo inh, ABCB6 inh MLPCN, VLA-4 inh)
CCOC(=O)c1ccc(NC(=O)c2nc(S(=O)(=O)Cc3ccccc3)ncc2Cl)cc1	ABCB6 inh MLPCN 46.0 | K562 vector FC inactive
CCOc1ccccc1NC(=O)c1nc(S(=O)(=O)Cc2ccccc2)ncc1Cl	ABCB6 inh MLPCN 44.0 | K562 vector FC inactive
Cc1onc(-c2ccccc2)c1C(=O)N1CCN(C(=O)C(=O)c2cccc(C(F)(F)F)c2)CC1	none (no result: Granule exo inh, ABCB6 inh MLPCN, VLA-4 inh)
Cc1ccc(S(=O)(=O)n2ccc3c(OCCOCCSCC(NC(=O)OC(C)(C)C)C(=O)O)cccc32)cc1 (stereo not given)	none
O=C(c1ccc(COc2ccc3ccccc3c2)o1)N1N=C(C(F)F)CC1(O)C(F)F (stereo not given)	none | ABCB6 inh CP1 inactive
CC(C)(C)c1ccc(-c2noc(CCC(=O)NCC3CCCO3)n2)cc1 (stereo not given)	ABCB6 inh MLPCN 62.0 | ABCB6 inh CP1 inactive
O=C(c1ccc(COc2ccc(Br)cc2)o1)N1N=C(C(F)F)CC1(O)C(F)F (stereo not given)	none | ABCB6 inh CP1 inactive
N#CC1=C(N)OC2=C(C(=O)CCC2)C1c1cc2c(cc1Cl)OCO2 (stereo not given)	none
CC1(C)Cn2c(nnc2-c2ccccc2)S1	ABCB6 inh MLPCN 74.0 (no result: CaV13 ICDI inh) | ABCB6 inh CP1 inactive
Cc1ccc(-c2nc(N/N=C/c3ccccc3[N+](=O)[O-])c3ccccc3n2)cc1	ABCB6 inh MLPCN 74 | ABCB6 inh CP1 inactive
COc1ccc(/C=C/c2cc(O)cc(OC3OC(CO)C(O)C(O)C3O)c2)cc1 (stereo not given)	none (no result: VLA-4 inh)
CC1CCN(CCNC(=O)CCS(=O)(=O)c2ccc(Br)cc2)CC1	ABCB6 inh MLPCN 7.0 | ABCB6 inh CP1 inactive
COc1ccccc1N(C)S(=O)(=O)c1ccc(C(=O)N2CCCC(C(F)(F)F)C2)cc1 (stereo not given)	ABCB6 inh MLPCN 74.0 (no result: CaV13 ICDI inh) | ABCB6 inh CP1 inactive
CC(C)c1nnc(NC(=O)c2nc(S(=O)(=O)Cc3ccccc3)ncc2Cl)s1	none | K562 vector FC inactive
CCOC(=O)C1=C(Cc2ccc(C)cc2)C(=O)c2ccccc2C1=O	none (no result: Granule exo inh, ABCB6 inh MLPCN, VLA-4 inh)
O=C(c1ccc(COc2ccccc2Cl)o1)N1N=C(C(F)F)CC1(O)C(F)F (stereo not given)	none | ABCB6 inh CP1 inactive
COc1ccc([C@@H]2CC=C(C(=O)O)[C@H](c3ccc(Br)cc3)N2S(=O)(=O)c2ccc(C)cc2)cc1OC	none
Cc1noc(C)c1CSc1ccc(Br)cc1	ABCB6 inh MLPCN 71 | ABCB6 inh CP1 inactive
Cc1ccccc1-c1noc(C(C)NC(=O)c2ccco2)n1 (stereo not given)	none
COc1ccc(NC(=O)c2cccc(S(=O)(=O)N3CCCCC3)c2)c(OC)c1	ABCB6 inh MLPCN 13 | ABCB6 inh CP1 inactive
COC(=O)C1=C(C)N(Cc2ccccc2C(F)(F)F)C(=NCc2cc(OC)c(OC)c(OC)c2)NC1c1cccc(F)c1 (stereo not given)	none (no result: Granule exo inh, ABCB6 inh MLPCN, VLA-4 inh)
Cc1ccc(C(=O)OCC(=O)c2c[nH]c3ccccc23)cc1S(=O)(=O)N1CCCCC1	ABCB6 inh MLPCN 70 | ABCB6 inh CP1 inactive
N#Cc1c2n(c3c(=O)n(Cc4ccccc4)cnc13)CCCC2	ABCB6 inh MLPCN 55 | ABCB6 inh CP1 inactive
CCOC(=O)c1c(NC(=O)Cc2ccccc2)sc2c1CC(C)(C)NC2(C)C	none
O=C(O)C1CCN(S(=O)(=O)c2ccc(Cl)s2)CC1	none | ABCB6 inh CP1 inactive
Cc1ccc2nc(CSc3nnc(Cc4cccs4)n3C3CCCCC3)cc(=O)n2c1	ABCB6 inh MLPCN 66.0 | ABCB6 inh CP1 inactive
CC1(C(=O)NS(=O)(=O)c2cccc(C#N)c2)CCN1C(=O)Cc1ccc(-c2ccccc2)cc1 (stereo not given)	none (no result: VLA-4 inh)
CC(=O)Nc1cccc(-c2ccnc3c2CC(C(=O)Nc2cccnc2)O3)c1 (stereo not given)	none (no result: VLA-4 inh) | ABCB6 inh CP1 inactive
CCc1cc(=O)oc2c(C)c(OCC(=O)N3CCCc4ccccc43)ccc12	ABCB6 inh MLPCN 74 | ABCB6 inh CP1 inactive
Cc1ccc(C)c(OCc2ccc(C(=O)N3N=C(C(F)F)CC3(O)C(F)F)o2)c1 (stereo not given)	ABCB6 inh MLPCN 63 | ABCB6 inh CP1 inactive
Cc1ccc(S(=O)(=O)CCC#N)cc1	ABCB6 inh MLPCN 19.0 | ABCB6 inh CP1 inactive
Cc1cc(C)cc(CC(=O)N2CCC2(C)C(=O)NS(=O)(=O)c2ccc(Br)cc2)c1 (stereo not given)	none (no result: VLA-4 inh) | ABCB6 inh CP1 inactive
CCOC(=O)C1CCN(S(=O)(=O)c2ccc(OCC(=O)OC)cc2)CC1	none | ABCB6 inh CP1 inactive
CCOC(=O)c1nc(-c2ccc(OC)c(OC)c2)cnc1C#N	none
COCCN(C(=S)Nc1cc(C)cc(C)c1)C(C)c1ccco1 (stereo not given)	none
O=C(Nc1ccc(F)cc1F)C1CCN(S(=O)(=O)c2cccnc2)CC1	none
O=C(Oc1ccc2c(=O)c(Oc3ccc4ccccc4c3)coc2c1)c1cncc(Br)c1	ABCB6 inh MLPCN 73 | ABCB6 inh CP1 inactive
Nc1nonc1-n1nncc1-c1ccccc1	ABCB6 inh MLPCN 6.0 (no result: CaV13 ICDI inh) | ABCB6 inh CP1 inactive
COc1ccc(NC(=O)Nc2ccc3c(c2)C(=O)N([C@H](C)CO)C[C@@H](C)[C@@H](CN(C)Cc2ccc4c(c2)OCO4)OCCCC[C@H](C)O3)cc1	none (no result: Granule exo inh, ABCB6 inh MLPCN, VLA-4 inh)
CC(OC(=O)c1ccc(=O)n(Cc2ccccc2)n1)C(=O)Nc1cccc(Cl)c1 (stereo not given)	ABCB6 inh MLPCN 68.0 | ABCB6 inh CP1 inactive
CC[C@H](CO)NCCN[C@H](CC)CO	none
Cc1ccc(NC(=O)c2nc(S(=O)(=O)Cc3ccccc3C)ncc2Cl)cc1C	ABCB6 inh MLPCN 48.0 | K562 vector FC inactive
CCCCCCCCN1C(=O)[C@@H](CC(=O)N2CCC(c3ccccc3)CC2)C[C@@]2(C(=O)OC)C1=C[C@H](C1CCCC1)O[C@@H]2C	none (no result: Granule exo inh, ABCB6 inh MLPCN, VLA-4 inh)
O=S(=O)(c1ccc(Cl)c(NC(=S)Nc2cccc(O)c2)c1)N1CCOCC1	none

Screening data: PubChem, several laboratories
